Rows were chosen to be rich in hits. Some 4.1% of all compounds tested hit in one or more screens of this group.
Peg3 prom inh = Peg3 promoter activity inhibition; actives 1.7% (n = 360,000); HeLa PEG-Prom luciferase reporter, luminescence, overnight; inhibition, % at 20 µM; AID 588405;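 active means inhibition of at least 50% at 20 µM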
TRPM1 prom inh = reduces MITF-dependent TRPM1 promoter luciferase signal; SK-MEL-5 TRPM1 promoter luciferase, 24 h; inhibition, % at 12.5 µM; actives 0.83% (n = 330,000);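 active means mean inhibition across replicates of 60% or more, whatever share of single replicates reaches that level; inconclusive means some that reach 60%, reason not given; inactive means mean inhibition across replicates below 60%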
TROY signal inh = inhibitors of TROY-dependent NF-kB signaling; Q293 LMP1-TROYcd NF-kB luciferase reporter, 4 h; inhibition, % at 10 µM; actives 0.98% (n = 360,000);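 active means compounds whose plate-normalised and pattern-corrected inhibition of the luciferase reporter signal at the single screening dose is 50% or more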
Shn3 inh set2 = Schnurri-3 reporter inhibition in Clone20 osteoblasts; inhibition, % at 12.5 µM; Clone20 osteoblast Shn3 3'UTR firefly luciferase, 24 h; actives 0.52% (n = 360,000);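 active means mean inhibition of at least 75% with every replicate also reaching 75%; inconclusive means mean inhibition at least 75% but some replicate below; inactive means mean inhibition below 75%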;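 further: 0% = median of neutral control wells and 100% = pilot-screen positive control compound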
TWEAK Fn14 block = inhibitors of TWEAK-Fn14 interaction signaling; TWEAK-stimulated Fn14 reporter cells, luciferase luminescence, 8 h; inhibition, % at 10 µM; actives 2% (n = 360,000); AID 1159606; in the data active means inhibition above about 50%
EBV LMP1 NFkB = Epstein-Barr LMP1 NF-kappaB reporter inhibition; LMP1-induced NF-kappaB luciferase reporter cells, luminescence; inhibition, % at 12.5 µM; actives 0.69% (n = 350,000); AID 504558; in the data active means inhibition above about 41%; inconclusive means no clear call, values can overlap the other calls;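 further: 0% = neutral control wells and 100% = reference inhibitor control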
An asterisk follows results filed as active.

How did O=C(c1cccs1)N1CC=C(c2ccccc2)CC1 do in these assays?
Peg3 prom inh: -105.7; TRPM1 prom inh: -26.5; TROY signal inh: -32.5; Shn3 inh set2: -32.7; TWEAK Fn14 block: -6.0; EBV LMP1 NFkB: 73.3*

Results for CCN(CC)S(=O)(=O)c1ccc(C)c(NC(=S)N2CCN(c3ccccn3)CC2)c1 ?
Peg3 prom inh: 12.8; TRPM1 prom inh: 9.8; TROY signal inh: 6.0; Shn3 inh set2: 27.8; TWEAK Fn14 block: 18.3; EBV LMP1 NFkB: 4.5

What do the screens show for `CC(C)NC(=O)C1CCN(C(=O)N(C)C)CC1`?
Peg3 prom inh: -3.9; TRPM1 prom inh: 4.9; TROY signal inh: 6.3; Shn3 inh set2: 18.7; TWEAK Fn14 block: 51.5*; EBV LMP1 NFkB: -3.8

Results for CC(C)C(N)c1csc(Nc2ccc(C(=O)NCCCO)cn2)n1 (centres undefined) ?
Peg3 prom inh: -1.5; TROY signal inh: -5.9; Shn3 inh set2: 1.2; TWEAK Fn14 block: 2.8

What do the screens show for `O=C(Nc1ccc2c(c1)OCCO2)C(c1cc2ccccc2o1)N1CCN(C/C=C/c2ccccc2)CC1` (centres undefined)?
Peg3 prom inh: -13.2; TROY signal inh: 83.0*; Shn3 inh set2: -5.9; TWEAK Fn14 block: 86.0*

How did CSc1ccc(Cl)c(C(=O)Nc2ccc(Cl)cn2)c1 do in these assays?
Peg3 prom inh: 15.3; TRPM1 prom inh: 11.4; TROY signal inh: -8.9; Shn3 inh set2: -8.5; TWEAK Fn14 block: -3.5; EBV LMP1 NFkB: -32.0

Results for O=C(/C=C/c1ccco1)NCCc1ccccc1 ?
Peg3 prom inh: -249.7; TRPM1 prom inh: -59.4; TROY signal inh: 8.1; Shn3 inh set2: -61.7; TWEAK Fn14 block: -8.5; EBV LMP1 NFkB: -26.9

How did N#CCC(=O)N1CC2(CC(c3cccc(NC(=O)COc4ccc(Cl)cc4)c3)=NO2)C[C@@H]1C(N)=O (some centres undefined) do in these assays?
Peg3 prom inh: -3.6; TRPM1 prom inh: -5.4; TROY signal inh: 11.8; Shn3 inh set2: -17.5; TWEAK Fn14 block: -2.6; EBV LMP1 NFkB: -2.3

How did CCCCCCCCCCOC(=O)Cn1c(COc2cccc(C)c2)[n+](C)c2ccccc21 do in these assays?
Peg3 prom inh: 45.8; TRPM1 prom inh: 46.8; TROY signal inh: 45.8; Shn3 inh set2: 59.1; TWEAK Fn14 block: 51.3*; EBV LMP1 NFkB: -4.2

How did Cc1ccsc1CN(C)CC(=O)NCC(=O)Nc1ccc(F)c(F)c1F do in these assays?
Peg3 prom inh: 13.1; TRPM1 prom inh: 4.6; TROY signal inh: -15.0; Shn3 inh set2: 6.1; TWEAK Fn14 block: 3.6; EBV LMP1 NFkB: -5.3

Results for Cc1sc2ncnc(N3CCC(C(=O)N(C)CC(=O)Nc4cccc(F)c4)CC3)c2c1C ?
Peg3 prom inh: 33.9; TROY signal inh: 41.2; Shn3 inh set2: 46.9; TWEAK Fn14 block: 65.0*; EBV LMP1 NFkB: 28.9

How did N#C/C(=C\c1ccco1)C(=O)NCc1ccccc1 do in these assays?
Peg3 prom inh: -19.2; TRPM1 prom inh: -2.3; TROY signal inh: 8.1; Shn3 inh set2: 18.5; TWEAK Fn14 block: 9.9; EBV LMP1 NFkB: -2.4

How did O=C(Nc1cccnc1Cl)c1ccc2c(Cl)c3c(nc2c1)CCC3 do in these assays?
Peg3 prom inh: -107.5; TRPM1 prom inh: -43.2; TROY signal inh: -4.6; Shn3 inh set2: -98.9; TWEAK Fn14 block: 54.4*; EBV LMP1 NFkB: -23.4

What do the screens show for `CC1Cc2ccccc2N1C(=O)c1cc2c(=O)n3ccccc3nc2n1C` (centres undefined)?
Peg3 prom inh: 46.1; TRPM1 prom inh: -7.5; TROY signal inh: -14.4; Shn3 inh set2: 5.8; TWEAK Fn14 block: 53.5*; EBV LMP1 NFkB: -0.3

How did CC1C(=O)N(Cc2ccccc2F)c2ccccc2N1C(=O)c1c(F)cccc1F (centres undefined) do in these assays?
Peg3 prom inh: 38.0; TRPM1 prom inh: 14.9; TROY signal inh: 30.3; Shn3 inh set2: 53.4; TWEAK Fn14 block: 32.3; EBV LMP1 NFkB: 4.0

How did CN(CC(=O)NC1CCCCC1)S(=O)(=O)c1ccc(Cl)cc1 do in these assays?
Peg3 prom inh: 90.9*; TRPM1 prom inh: 8.8; TROY signal inh: -7.3; Shn3 inh set2: 2.3; TWEAK Fn14 block: -10.2; EBV LMP1 NFkB: 16.3

What do the screens show for `Cn1c(Nc2ccc(Cl)cc2F)nc2cc(-c3ccccc3)sc2c1=O`?
Peg3 prom inh: -13.0; TROY signal inh: -27.9; Shn3 inh set2: -4.0; TWEAK Fn14 block: -17.6

What do the screens show for `N#CC(C#N)=C1C=CC=CN1/C(=C\c1ccco1)C(=O)c1ccc(-c2ccccc2)cc1`?
Peg3 prom inh: 109.6*; TRPM1 prom inh: 72.7*; TROY signal inh: 32.4; Shn3 inh set2: 15.8; TWEAK Fn14 block: 88.5*; EBV LMP1 NFkB: -31.7

Results for Cc1ccc(/C=N/Nc2nc3ccccc3[nH]2)s1 ?
Peg3 prom inh: -241.3; TRPM1 prom inh: -36.1; TROY signal inh: -57.3; Shn3 inh set2: -27.3; TWEAK Fn14 block: 50.3*; EBV LMP1 NFkB: -118.4

What do the screens show for `Cc1cc(N2CCCC2)ccc1NC(=O)COc1cccc(C(F)(F)F)c1`?
Peg3 prom inh: 13.6; TRPM1 prom inh: 14.3; TROY signal inh: -8.5; Shn3 inh set2: 27.4; TWEAK Fn14 block: 15.6; EBV LMP1 NFkB: 7.8

How did O=C(CSc1nc2ccccc2[nH]1)NC1CCCC1 do in these assays?
Peg3 prom inh: -11.9; TRPM1 prom inh: 9.5; TROY signal inh: -6.3; Shn3 inh set2: -36.4; TWEAK Fn14 block: -4.1; EBV LMP1 NFkB: 2.8

Results for O=C(CN1C(=O)NC(Cc2ccccc2)C1=O)Nc1ccccc1 (centres undefined) ?
Peg3 prom inh: -59.4; TRPM1 prom inh: -8.6; Shn3 inh set2: -20.1; TWEAK Fn14 block: 96.8*; EBV LMP1 NFkB: -11.3

Results for CCOc1ccc(C2/C(=C(\O)c3ccc4c(c3)OCCO4)C(=O)C(=O)N2CCN2CCOCC2)cc1OCC (centres undefined) ?
Peg3 prom inh: -3.0; TRPM1 prom inh: 1.4; TROY signal inh: -2.1; Shn3 inh set2: -22.4; TWEAK Fn14 block: -6.9; EBV LMP1 NFkB: 0.1

Results for O=C1C(C=NCc2ccco2)=C(O)c2ccccc21 ?
Peg3 prom inh: -252.8; TRPM1 prom inh: -15.4; TROY signal inh: 58.8*; Shn3 inh set2: -35.5; TWEAK Fn14 block: 37.9; EBV LMP1 NFkB: -21.6

What do the screens show for `COc1cccc(CN(C)CC(=O)Nc2cccc(C(F)(F)F)c2)c1OC`?
Peg3 prom inh: 16.9; TRPM1 prom inh: -5.7; TROY signal inh: 5.6; Shn3 inh set2: 11.6; TWEAK Fn14 block: 74.5*; EBV LMP1 NFkB: 9.3
